Compound activity from PubChem BioAssay.
The list is not random: actives were taken first. Their share in the collection is about 7.9%.
HCMV inh: qHTS Assay for inhibitors of the human cytomegalovirus (HCMV) | AID 1259415, 2018 | HFF cells, HCMV-luciferase reporter, 72 h; stronger effect = lower value | actives 4.5% (n = 410,000) | activity change, negative = inhibition, % at 57.5 µM; in the data active = activity change below about -60%; inconclusive = no clear call, values can overlap the other calls; inactive = above about -39%
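Steps: HFFs plated, 16 h 37C; compounds added; HCMV-luciferase added to MOI 1 PFU/cell; 72 h 37C; OneGlo reagent, 5 min room temperature; luminescence read, normalized to controls.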
Lassa entry inh: qHTS for Inhibitors of binding or entry into cells for Lassa Virus | Potency, µM (doses to about 37.9 µM), hits mostly inhibitors | AID 540256, 2011 | actives 1.2% (n = 300,000) | Lassa virus pseudotype entry inhibition, cell reporter; calls by dose curve; tested in HEK293 cells; note: nearly all actives have a fitted effect of over 50% in size
FMDV inh: High Throughput Screening for Foot and Mouth Disease Virus Antivirals | actives 1.2% (n = 410,000) | Potency, µM (highest dose often 57.9 µM), actives largely listed as inhibitors | FMDV antiviral cell-based qHTS | AID 1159524, 2015; calls by dose curve; tested in HEK293T cells; note: read-out not given here; nearly all actives have a fitted effect of over 45% in size
Marburg entry inh: qHTS for inhibitors of binding or entry into cells for Marburg Virus; Marburg virus pseudotyped entry inhibition, cell reporter; actives 1.8% (n = 300,000); Potency, µM (top dose mostly 37.8 µM), usual class: inhibitors; calls by dose curve; tested in HEK293 cells
HCV inh: qHTS Assay for Inhibitors of Hepatitis C Virus (HCV); Huh7.5.1 HCVcc-Cre infection, luciferase reporter, 44 h; Potency, µM (series often up to 41.8 µM), usual class: inhibitors; actives 3.4% (n = 340,000); AID 651820, 2012; active = well fitted inhibition curve with a large enough effect; inconclusive = small, poorly fitted or top-dose-only effect, or another doubt; inactive = no such curve, though single readings can be large or run the other way
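Infectious HCVcc-Cre (~0.5 moi) was added to cells just after compound, with cells seeded 4 h earlier at 1,000 per well. Luciferase activity after 44 h culture reported infection; substrate was incubated 15 min at room temperature before reading.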
Of the large screens only hits and unclear results are named; the others gave an inactive call.

CCOc1ccc2nc(N[C@@](NC(C)=O)(C(=O)OC)C(F)(F)F)sc2c1	none (no result: HCMV inh, Lassa entry inh, FMDV inh, HCV inh)
C=CCn1c(C)cc(C2=NNC(=NC(C)(C)C)SC2)c1C	HCMV inh -85, Lassa entry inh inconclusive, FMDV inh inconclusive, Marburg entry inh inconclusive, HCV inh inconclusive
O=c1/c(=C/c2ccccn2)sc2nc3ccccc3n12	FMDV inh 10µM, Marburg entry inh inconclusive
N#Cc1cccc(NC(=O)c2cc(C3CCCCN3C(=O)c3ccccc3)on2)c1 (stereo unspecified)	HCMV inh inconclusive (no result: Lassa entry inh, Marburg entry inh, HCV inh)
CN(CCCCCC(=O)/C=N\O)Cc1ccccc1	none (no result: HCMV inh, Lassa entry inh, FMDV inh, HCV inh)
Fc1ccc(NC2=NCCCCC2)cc1	none (no result: Lassa entry inh)
COc1ccc2c(c1)[C@H]1[C@H](CO2)[C@H](c2ccccc2)[C@]2(C)C(=O)N[C@@H](C)C(=O)N12	none (no result: HCMV inh, Lassa entry inh, FMDV inh, Marburg entry inh)
Cc1cnc(SCC2CCCO2)nc1C1CCCN(Cc2nc(-c3ccccc3)cs2)C1 (stereo unspecified)	none (no result: HCMV inh, Lassa entry inh, Marburg entry inh, HCV inh)
O=[N+]([O-])c1ccc(O)c(-c2nc(-c3ccccc3)c(-c3cccs3)[nH]2)c1	HCMV inh -103, Lassa entry inh inconclusive, FMDV inh inconclusive, Marburg entry inh inconclusive, HCV inh 6.3µM
CC(Oc1ccc2c(-c3ccccc3)cc(=O)oc2c1)C(=O)NCC1CCC(C(=O)O)CC1 (stereo unspecified)	HCV inh inconclusive (no result: Lassa entry inh, Marburg entry inh)
CN(C)C(=O)c1ccc(-c2ccc3ncnc(Nc4ccccc4)c3c2)cc1	none (no result: HCMV inh, Lassa entry inh, Marburg entry inh, HCV inh)
CCN(CC)CC(O)COc1ccc2c(c1)OCO2 (stereo unspecified)	HCMV inh -98.3, Marburg entry inh inconclusive
C#CCOCCOCCOCCNc1nc(N2CCN(C(=O)C([C@@H](C)O)n3cc([C@@H](N)CCCCN)nn3)CC2)nc(N2CCN(C(=O)[C@H](CCCN=C(N)N)n3cc(C(N)[C@@H](C)CC)nn3)CC2)n1 (stereo partly specified)	none (no result: HCMV inh, Lassa entry inh, Marburg entry inh)
CCCCNC(=O)C1c2cc(OC)c(OC)cc2C(=O)N(C)C1c1ccc(OC)cc1 (stereo unspecified)	HCMV inh -100
c1ccc2[nH]c(-c3cscn3)nc2c1	HCMV inh -89.5
COc1ccc(S(=O)(=O)N(CCc2ccccc2)CC(=O)Nc2cc(Cl)ccc2C)cc1	Lassa entry inh inconclusive (no result: Marburg entry inh, HCV inh)
Cc1cc(C(=O)CCl)c(C)n1-c1cccc(S(=O)(=O)N2CCOCC2)c1	FMDV inh 25µM, Marburg entry inh inconclusive, HCV inh inconclusive
O=C(Nc1ccc(Cl)cc1)Nc1nnc(CSCc2ccccc2)s1	HCMV inh -70.2
Cc1ccc(CN2CCc3nnc(C(NC(=O)c4ccoc4)C(C)C)n3CC2)cc1C (stereo unspecified)	none (no result: HCMV inh, Lassa entry inh, Marburg entry inh, HCV inh)
Cc1cc(C(=O)NCc2nnc3n2CCN(Cc2ccc(F)cc2F)CC3)c(C)o1	none (no result: HCMV inh, Lassa entry inh, Marburg entry inh, HCV inh)
Cc1c(C)n(CCc2ccccc2)c2ncnc(NCCO)c12	none (no result: Lassa entry inh, Marburg entry inh)
COc1ccc(CNC(=O)Cn2c(=O)oc3cc(S(=O)(=O)N4CCCCCC4)ccc32)cc1	HCMV inh inconclusive, Lassa entry inh inconclusive (no result: Marburg entry inh, HCV inh)
C[n+]1ccc2[nH]c3ccccc3c2c1	none (no result: Lassa entry inh, Marburg entry inh, HCV inh)
CCc1nc2ccc(C(=O)Nc3ccc4c(c3)OCO4)cc2nc1CC	HCV inh 2µM
S=c1[nH]nc(COc2ccccc2)n1/N=C/c1ccc(Cl)cc1	Lassa entry inh inconclusive
COc1ccc(-c2cc(C3CCN(Cc4cccc(C(F)(F)F)c4)CC3)[nH]n2)cc1	HCMV inh inconclusive, Lassa entry inh inconclusive, FMDV inh inconclusive, Marburg entry inh 10µM, HCV inh inconclusive
CN1CCN(NC(=S)Nc2ccc(Oc3ccccc3)cc2)CC1	HCMV inh -66.9, FMDV inh inconclusive, Marburg entry inh inconclusive, HCV inh inconclusive
COc1ccccc1C(=O)N1CCCC1(C#N)c1ccccc1 (stereo unspecified)	Marburg entry inh inconclusive
O=C(N/N=C\c1ccc([N+](=O)[O-])o1)c1cncc(Br)c1	HCMV inh -83.2, Lassa entry inh inconclusive, FMDV inh inconclusive, Marburg entry inh inconclusive, HCV inh 22.4µM
Cc1ccc2c(c1)N(CC(=O)NCCCc1ccccc1)C(=O)c1cccnc1O2	HCMV inh -61.7, FMDV inh inconclusive (no result: Lassa entry inh, Marburg entry inh)
CC(C)(C)c1cc(CP(=O)(c2ccccc2)c2ccccc2)cc(C(C)(C)C)c1O	FMDV inh inconclusive, HCV inh 15.8µM (no result: Lassa entry inh, Marburg entry inh)
COc1c(F)c(F)c(C(=O)Nc2ccc(N3CCN(C(C)=O)CC3)c(Cl)c2)c(F)c1F	HCMV inh -83.4, FMDV inh inconclusive, Marburg entry inh inconclusive, HCV inh inconclusive
COC(=O)c1cc(CNC(=O)c2ccc(N(C)C)cc2)cc(NC(=O)c2ccccc2Cl)c1	none (no result: HCMV inh, Lassa entry inh, Marburg entry inh, HCV inh)
